Laboratory results as given in PubChem BioAssay AID1159580 (chemical genetic matrix, 2015).
Screen size: about 5,500 compounds; about 2,000 (36%) were called active. About 18% were inconclusive and are not listed. No stated cut-off is given here; in the data, active means normalized growth mostly below about 0.91 (no sharp cut-off); inconclusive means no clear call, values can overlap the other calls; inactive means mostly above about 0.92. This is one part of the list.

Assay: chemical genetic growth profiling, strain panel (AID 1159580);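 further: tested at 20 µM; growth read once vehicle control cultures reached saturation at 30 °C; 1 = growth at the plate median or of vehicle wells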
Conditions: S. cerevisiae deletion strains, growth OD

Measured: normalized growth

OCC(O)Cc1ccc2c(c1)OCO2 (stereo not drawn)
inactive: locus YAL013W, strain DEP1, stronger effect = lower value 1.02 | locus YAL021C, strain ccr4, stronger effect = lower value 1.02 | locus YAL026C, strain drs2, stronger effect = lower value 0.985 | locus YAL030W, strain snc1, stronger effect = lower value 1 | locus YBL061C, strain skt5, stronger effect = lower value 0.997 | locus YBR009C, strain hhf1, stronger effect = lower value 1.01 | locus YBR021W, strain FUR4, stronger effect = lower value 1.02 | locus YBR023C, strain chs3, stronger effect = lower value 1.01 | locus YBR171W, strain sec66, stronger effect = lower value 1.01 | locus YBR229C, strain ROT2, stronger effect = lower value 1.01 | locus YBR231C, strain swc5, stronger effect = lower value 0.992 | locus YBR279W, strain paf1, stronger effect = lower value 1 | locus YCL011C, strain gbp2, stronger effect = lower value 1 | locus YCL016C, strain dcc1, stronger effect = lower value 1 | locus YCL029C, strain bik1, stronger effect = lower value 0.997 | locus YCL069W, strain vba3, stronger effect = lower value 0.981 | locus YCR088W, strain abp1, stronger effect = lower value 0.993 | locus YDL005C, strain med2, stronger effect = lower value 0.999 | locus YDL035C, strain GPR1, stronger effect = lower value 1.02 | locus YDL040C, strain nat1, stronger effect = lower value 0.998 | locus YDL074C, strain BRE1, stronger effect = lower value 1.05 | locus YDL101C, strain DUN1, stronger effect = lower value 1.02 | locus YDL134C, strain PPH21, stronger effect = lower value 1.01 | locus YDL185W, strain tfp1, stronger effect = lower value 0.999 | locus YDL192W, strain arf1, stronger effect = lower value 0.999 | locus YDR001C, strain nth1, stronger effect = lower value 0.997 | locus YDR069C, strain doa4, stronger effect = lower value 0.979 | locus YDR101C, strain arx1, stronger effect = lower value 0.989 | locus YDR137W, strain rgp1, stronger effect = lower value 0.993 | locus YDR150W, strain NUM1, stronger effect = lower value 1.02 | locus YDR159W, strain sac3, stronger effect = lower value 0.971 | locus YDR162C, strain NBP2, stronger effect = lower value 1.03 | locus YDR195W, strain ref2 0.966 | locus YDR297W, strain sur2, stronger effect = lower value 1.01 | locus YDR318W, strain mcm21, stronger effect = lower value 0.991 | locus YDR334W, strain swr1, stronger effect = lower value 1 | locus YDR335W, strain msn5, stronger effect = lower value 0.996 | locus YDR388W, stronger effect = lower value 1 | locus YDR392W, strain spt3, stronger effect = lower value 1.02 | locus YDR502C, strain sam2, stronger effect = lower value 1 | locus YEL003W, strain gim4, stronger effect = lower value 1.01 | locus YEL037C, strain rad23, stronger effect = lower value 1.01 | locus YEL061C, strain CIN8 (second series), stronger effect = lower value 1 | locus YEL061C, strain CIN8, stronger effect = lower value 1.01 | locus YER015W, strain faa2, stronger effect = lower value 1 | locus YER016W, strain bim1, stronger effect = lower value 1 | locus YER110C, stronger effect = lower value 0.996 | locus YER111C, strain swi4, stronger effect = lower value 0.997 | locus YER155C, strain BEM2 (second series), stronger effect = lower value 0.993 | locus YER155C, strain BEM2, stronger effect = lower value 1.01 | locus YER167W, strain BCK2, stronger effect = lower value 1.01 | locus YFR010W, strain ubp6, stronger effect = lower value 1.01 | locus YGL078C, strain dbp3, stronger effect = lower value 1 | locus YGL086W, strain mad1, stronger effect = lower value 0.993 | locus YGL167C, strain pmr1, stronger effect = lower value 1 | locus YGL173C, strain kem1, stronger effect = lower value 0.991 | locus YGL227W, strain vid30, stronger effect = lower value 0.985 | locus YGL240W, strain doc1, stronger effect = lower value 0.984 | locus YGL248W, strain PDE1, stronger effect = lower value 1.01 | locus YGL253W, strain hxk2, stronger effect = lower value 1 | locus YGR078C, strain PAC10, stronger effect = lower value 1.02 | locus YGR135W, strain pre9, stronger effect = lower value 1.01 | locus YGR229C, strain SMI1, stronger effect = lower value 1.02 | locus YGR252W, strain gcn5, stronger effect = lower value 1 | locus YHR013C, strain ard1, stronger effect = lower value 1.01 | locus YHR027C, strain rpn1, stronger effect = lower value 1 | locus YHR030C, strain SLT2, stronger effect = lower value 1.01 | locus YHR079C, strain IRE1 (second series), stronger effect = lower value 0.991 | locus YHR094C, strain hxt1, stronger effect = lower value 0.999 | locus YHR129C, strain ARP1, stronger effect = lower value 1.01 | locus YHR142W, strain chs7, stronger effect = lower value 1.01 | locus YHR200W, strain rpn10, stronger effect = lower value 1 | locus YIL066C, strain RNR3, stronger effect = lower value 1.02 | locus YIL073C, strain SPO22, stronger effect = lower value 1.04 | locus YIL125W, strain kgd1, stronger effect = lower value 1.02 | locus YIR030C, strain dcg1, stronger effect = lower value 1 | locus YJL092W, strain hpr5, stronger effect = lower value 0.998 | locus YJL095W, strain BCK1 (second series), stronger effect = lower value 1 | locus YJL095W, strain BCK1, stronger effect = lower value 1.04 | locus YJL115W, strain asf1, stronger effect = lower value 1 | locus YJL129C, strain trk1, stronger effect = lower value 0.989 | locus YJL134W, strain LCB3, stronger effect = lower value 1.01 | locus YJL154C, strain vps35, stronger effect = lower value 1 | locus YJL164C, strain tpk1, stronger effect = lower value 1.01 | locus YJL166W, strain qcr8, stronger effect = lower value 1.02 | locus YJL168C, strain set2, stronger effect = lower value 0.994 | locus YJL187C, strain SWE1 (second series), stronger effect = lower value 1.03 | locus YJL187C, strain SWE1, stronger effect = lower value 0.982
